# According to the supplement of paper PMC3334620:
# Over roughly 33,000 sequences, “E-score (-0.5 to 0.5)” has its median near -0.016; the highest 2% begin near 0.3. Many of the other results were omitted from the sample, so the highest values are more common in it than they were.
# Biological target: T1, Yer184c (UniProt P39961)
# T1 sequence: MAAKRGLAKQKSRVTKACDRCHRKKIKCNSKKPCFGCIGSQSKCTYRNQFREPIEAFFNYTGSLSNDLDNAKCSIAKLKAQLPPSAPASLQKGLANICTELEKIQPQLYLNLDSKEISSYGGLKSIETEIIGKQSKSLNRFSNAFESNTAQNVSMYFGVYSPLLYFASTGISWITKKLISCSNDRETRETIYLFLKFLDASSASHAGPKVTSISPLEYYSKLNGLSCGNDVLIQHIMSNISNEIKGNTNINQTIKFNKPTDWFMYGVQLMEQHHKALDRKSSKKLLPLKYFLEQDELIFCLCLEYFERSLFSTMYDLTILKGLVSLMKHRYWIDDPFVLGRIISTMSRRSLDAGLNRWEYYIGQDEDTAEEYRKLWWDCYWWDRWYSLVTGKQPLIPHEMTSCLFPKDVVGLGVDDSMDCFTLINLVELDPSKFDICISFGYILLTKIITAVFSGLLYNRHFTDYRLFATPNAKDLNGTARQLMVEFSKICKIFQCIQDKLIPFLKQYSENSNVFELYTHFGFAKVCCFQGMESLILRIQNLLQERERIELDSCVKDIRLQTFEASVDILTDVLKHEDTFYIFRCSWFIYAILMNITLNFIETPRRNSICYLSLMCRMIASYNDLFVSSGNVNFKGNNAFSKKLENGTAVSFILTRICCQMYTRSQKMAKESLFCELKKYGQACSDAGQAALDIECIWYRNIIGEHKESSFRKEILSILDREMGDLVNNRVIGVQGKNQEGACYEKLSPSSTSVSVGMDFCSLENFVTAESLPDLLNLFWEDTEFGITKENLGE
# Assay: PBM E-score (8-mer binding enrichment) (E-score (-0.5 to 0.5)); higher = stronger / more preferred TF binding
# Settings: protein concentration: 100 nM; construct: GST-full length
# Experimental: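 Universal 'all 10-mer' protein binding microarrays (Agilent AMADID 015681) probed with GST-tagged S. cerevisiae TFs (full-length or DBD) made by in vitro transcription/translation (PURExpress), about 100-200 nM. Bound TF was detected with fluorescent anti-GST. Each ungapped 8-mer (which stands for itself and its reverse complement) is scored by the PBM enrichment score (E-score), a modified Wilcoxon-Mann-Whitney statistic from -0.5 to +0.5, computed with the Universal PBM Analysis Suite. Scale: above 0.35 generally sequence-specific binding.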
row,Sequence,PBM E-score
1,AAATGAGC,0.038
2,CCGCCGTA,0.075
3,CCGGGATA,0.315
4,GGAGTAAA,0.134
5,GATCTAGC,-0.195
6,TAACCGGA,0.279
7,TACCGGCA,0.251
8,CTTCGGTA,0.235
9,GCTATAAC,-0.00042
10,CGGGTTGC,0.118
11,CATGCCGA,0.336
12,GACTCAAC,0.0381
13,ACGGATGA,0.0817
14,CCGCCTCA,-0.051
15,AGGCGAGG,-0.204
16,GGGATAAA,0.195
17,ATCTCGGA,0.31
18,AACGCAGT,-0.081
19,ATTCCCCG,0.117
20,ATATGGCA,-0.15
21,GAACTCAA,0.0685
22,TCCACGGA,0.304
23,ACGGCCCG,0.146
24,AGAGGTTG,-0.19
25,GTCGGCGA,0.134
26,GCGGATGA,0.125

row,Sequence,PBM E-score
1,AAATCCGC,-0.00733
2,AATTCGGA,0.343
3,CAATCCGG,0.316
4,CTATATTC,-0.0128
5,ACCGTGAG,-0.158
6,CCTCGAGG,-0.112
7,AAGGGGAC,-0.0399
8,CCGCGCGG,0.386
9,AAATATAA,0.327
10,CGCTTATA,0.0756
11,GCCTGTGA,-0.282
12,CAAGCCGC,-0.0146
13,CATTCCGG,0.318
14,GATCCGCC,0.0797
15,TCGAAGAA,-0.0488
16,AAAGCTTT,0.237
17,CCCGCCGA,0.193
18,GATGGATA,0.0331
19,ATAGCTGC,0.0565
20,AGCTCGGC,0.316
21,ACCCAACC,-0.191
22,CGCCATTC,0.0678
23,GCAGCAGC,-0.0995
24,ACTCTTCT,-0.0645
25,ATTCCGGG,0.356
26,GCGGCAAA,0.107

row,Sequence,PBM E-score
1,CCGAATCC,0.322
2,CCCCAAAG,-0.253
3,GGGAAAAC,-0.00619
4,GATCTGGA,-0.0474
5,ATTGAATA,0.24
6,ATGAAGCA,-0.0497
7,ACGCCGTG,0.0103
8,GGGCCGAC,0.132
9,AACCGGAG,0.358
10,GGGAACAC,0.221
11,AAGTCTCT,-0.246
12,ACGGATCC,0.288
13,GGTGTTCA,0.0476
14,CCGGATGA,0.335
15,CCGCCGGC,0.442
16,GCGCGGGA,0.0199
17,ATAACAAA,0.357
18,CTAAAGTC,-0.0167
19,ACCCGGCG,0.198
20,ATATTGCG,-0.0525
21,AGTCTTCA,-0.0522
22,CGCCACCG,-0.156
23,CGGAATAC,0.353
24,AGGCGCCG,0.207
25,GACCCGGA,0.212
26,CCTCGGCG,0.355

row,Sequence,PBM E-score
1,TCGAAAAA,0.169
2,GTCTCATA,-0.0146
3,ACCGGAGA,0.33
4,CCGTTCAA,0.197
5,ACCTTTTC,-0.076
6,TCAACGGA,0.315
7,AGGAAATA,0.249
8,AATATTCA,0.037
9,ATATATAT,0.336
10,GCCTTACA,-0.205
11,CCGGCATA,0.291
12,CGGTTGAC,0.113
13,GATCCGTA,0.17
14,GTCCCACA,0.00972
15,GTATAAAC,0.256
16,CGGGACCG,0.31
17,ACCAAAGC,0.0124
18,CAAGCCTC,-0.237
19,CAGGAACC,-0.147
20,TATTCTAA,0.181
21,AGCTCGGA,0.159
22,ATGGAATA,0.127
23,AAATATAG,0.189
24,ATACGCGG,-0.0243
25,CCCATGAC,-0.117
26,CCGAACCA,0.154

row,Sequence,PBM E-score
1,TCCTGCGA,0.00447
2,CGGTATTA,0.251
3,CTCAAAGC,0.114
4,ACATCTCC,0.128
5,ACGCCAGA,-0.132
6,ACACGGAA,0.295
7,AAGCCGGG,0.246
8,ATTATCCA,0.0655
9,CATCTGCA,-0.0527
10,TAGACCGA,0.105
11,CAGCCGAA,0.229
12,CGATGCGA,-0.0338
13,CCGCTGCG,-0.122
14,CACCGGAG,0.173
15,CTCGGCCA,0.204
16,CATGCCCG,0.0955
17,AACCGGGA,0.188
18,AACTTTCA,0.122
19,TCGCCGAA,0.316
20,CAACTGAC,-0.106
21,ATATATTG,0.0957
22,GCGGAACA,0.237
23,ATCCGCAG,0.123
24,GGGTTAAA,-0.0167
25,CAATGCAG,-0.0658
26,CCCCGGGA,0.119

row,Sequence,PBM E-score
1,GGGAATCA,0.0818
2,ACGCCGCC,-0.0562
3,GCCGATTA,0.274
4,AACACCGG,0.37
5,ATAACAAG,0.209
6,GCGGCCGC,0.261
7,CCCGGATA,0.286
8,GGGAACAA,0.158
9,AACAGAAC,0.163
10,ATCCGACG,0.155
11,GATCCGGA,0.395
12,GTCCTGCA,-0.122
13,AGTCCAGG,-0.206
14,ACAGCGAA,0.117
15,GCGAGCGC,0.0998
16,GACCGGAC,0.245
17,AAGTATCC,0.0522
18,AATCGGCT,0.349
19,AGTTACCA,0.0704
20,ATCCGATA,0.266
21,AGCCGGGC,0.172
22,ACGAATGA,0.189
23,AGCCCGGC,0.309
24,ACTTCTCG,0.17
25,TAATTATA,0.322
26,TGTTTCAA,0.153

row,Sequence,PBM E-score
1,CTTGTTTC,0.0564
2,CACGGCAA,0.199
3,AATTACCT,0.0235
4,AGTCTGAG,-0.14
5,CCGGTTGA,0.321
6,CTTAGTGC,0.081
7,GGGGAACA,-0.17
8,ACGGATTA,0.183
9,CATATATA,0.28
10,ACCGAGGC,-0.0788
11,ACCCGGGA,0.367
12,GCGCGGCA,0.158
13,CCCGGCGC,0.216
14,AGCGGAAT,0.0752
15,CCGAGCGA,0.244
16,TTCAAAAA,0.228
17,CCAAGGTC,-0.16
18,GGACGCCA,-0.224
19,AGGAACGA,-0.141
20,GCGGAAAC,0.0908
21,GCGGGAAC,-0.00769
22,CGCCGGTC,0.228
23,CGTTACCC,-0.104
24,ACTCTGCG,0.013
25,GCGGACAA,0.298
26,ACCGGCAC,0.363

row,Sequence,PBM E-score
1,ATCCACTG,-0.143
2,CCGAGCCG,0.352
3,AATACCGT,0.188
4,ACGCCGAG,0.328
5,AGAGCCGA,0.26
6,ATGGGCAC,-0.072
7,AGGGCCCG,0.0448
8,AGGCGATG,-0.0512
9,CGGGGATA,0.0634
10,GACTCCGA,-0.0256
11,CTCACAAG,-0.177
12,ATGTGAGG,0.0347
13,GCATCGGC,0.176
14,CGGAGATA,0.406
15,AGCTGCCC,0.034
16,ACGGAATA,0.321
17,CCGGTTAA,0.297
18,AGCCGGAT,0.402
19,GGTCGGCA,0.112
20,ACTTCGGC,0.269
21,CCATCTAC,-0.15
22,TCAGGGGA,-0.252
23,AGCTCCGG,0.313
24,CGGCTTCA,0.345
25,AATGGCCA,-0.256
26,CTTCCGCC,0.024

row,Sequence,PBM E-score
1,CGCTTAAG,-0.133
2,ATCCCATG,-0.297
3,CCGTGAGG,-0.119
4,CCACCACA,-0.093
5,ATACGGCC,0.153
6,CAGTCTCG,-0.0905
7,ATTTCGGA,0.348
8,ATTGCCGA,0.311
9,ATTCGCCG,0.334
10,ATCAGCCC,-0.386
11,CGGGAACA,0.313
12,CATTTCCG,0.3
13,ACCGCGGG,0.291
14,CGGTCGCA,-0.0193
15,CCGGGACC,0.342
16,CCCTCATA,-0.288
17,AGCTTTCG,0.105
18,GTCGGCAC,0.1
